Test results from PubChem BioAssay AID1159580 (chemical genetic matrix, 2015).
Where “and” joins values, the source holds several entries; their conditions need not be identical. Identical values can stand only once. Among all 5,500 compounds or so, about 2,000 (36%) were called active. Not shown: some 18% with an inconclusive outcome. No stated cut-off is given here; in the data, active means normalized growth mostly below about 0.91 (no sharp cut-off); inconclusive means no clear call, values can overlap the other calls; inactive means mostly above about 0.92. The list shows a part of the results.

Assay: chemical genetic growth profiling, strain panel (AID 1159580);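 further: tested at 20 µM; growth read once vehicle control cultures reached saturation at 30 °C; 1 = growth at the plate median or of vehicle wells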
Details: S. cerevisiae deletion strains, growth OD

Measured: normalized growth

CC1CC[C@]2(NC1)O[C@H]1CC3C4CC[C@H]5C[C@@H](O)CC[C@]5(C)C4CC[C@]3(C)[C@H]1[C@@H]2C (stereo not given in full)
active: locus YAL021C, strain ccr4, stronger effect = lower value 0.173 | locus YAL026C, strain drs2, stronger effect = lower value 0.0682 | locus YAL030W, strain snc1, stronger effect = lower value 0.0859 | locus YBL061C, strain skt5, stronger effect = lower value 0.109 | locus YBR009C, strain hhf1, stronger effect = lower value 0.0771 | locus YBR021W, strain FUR4, stronger effect = lower value 0.272 | locus YBR023C, strain chs3, stronger effect = lower value 0.102 | locus YBR171W, strain sec66, stronger effect = lower value 0.159 | locus YBR229C, strain ROT2, stronger effect = lower value 0.107 | locus YBR231C, strain swc5, stronger effect = lower value 0.167 | locus YBR279W, strain paf1, stronger effect = lower value 0.143 | locus YCL011C, strain gbp2, stronger effect = lower value 0.0814 | locus YCL016C, strain dcc1, stronger effect = lower value 0.103 | locus YCL029C, strain bik1, stronger effect = lower value 0.0809 | locus YCL061C, strain MRC1, stronger effect = lower value 0.103 | locus YCL069W, strain vba3, stronger effect = lower value 0.0775 | locus YCR088W, strain abp1, stronger effect = lower value 0.111 | locus YDL005C, strain med2, stronger effect = lower value 0.104 | locus YDL035C, strain GPR1, stronger effect = lower value 0.0845 | locus YDL040C, strain nat1, stronger effect = lower value 0.164 | locus YDL074C, strain BRE1, stronger effect = lower value 0.148 | locus YDL101C, strain DUN1, stronger effect = lower value 0.0938 | locus YDL185W, strain tfp1, stronger effect = lower value 0.0599 | locus YDL192W, strain arf1, stronger effect = lower value 0.0839 | locus YDR001C, strain nth1, stronger effect = lower value 0.108 | locus YDR069C, strain doa4, stronger effect = lower value 0.386 | locus YDR101C, strain arx1, stronger effect = lower value 0.104 | locus YDR137W, strain rgp1, stronger effect = lower value 0.534 | locus YDR159W, strain sac3, stronger effect = lower value 0.11 | locus YDR162C, strain NBP2, stronger effect = lower value 0.0587 | locus YDR195W, strain ref2 0.225 | locus YDR297W, strain sur2, stronger effect = lower value 0.102 | locus YDR318W, strain mcm21, stronger effect = lower value 0.0797 | locus YDR334W, strain swr1, stronger effect = lower value 0.0978 | locus YDR335W, strain msn5, stronger effect = lower value 0.101 | locus YDR388W, stronger effect = lower value 0.0652 | locus YDR392W, strain spt3, stronger effect = lower value 0.0848 | locus YDR502C, strain sam2, stronger effect = lower value 0.0839 | locus YEL003W, strain gim4, stronger effect = lower value 0.0733 | locus YEL037C, strain rad23, stronger effect = lower value 0.197 | locus YEL061C, strain CIN8 (second series), stronger effect = lower value 0.0698 | locus YER015W, strain faa2, stronger effect = lower value 0.118 | locus YER016W, strain bim1, stronger effect = lower value 0.102 | locus YER110C, stronger effect = lower value 0.135 | locus YER111C, strain swi4, stronger effect = lower value 0.0988 | locus YER155C, strain BEM2 (second series), stronger effect = lower value 0.113 | locus YER155C, strain BEM2, stronger effect = lower value 0.0788 | locus YER167W, strain BCK2, stronger effect = lower value 0.0623 | locus YFR010W, strain ubp6, stronger effect = lower value 0.375 | locus YGL078C, strain dbp3, stronger effect = lower value 0.124 | locus YGL086W, strain mad1, stronger effect = lower value 0.073 | locus YGL167C, strain pmr1, stronger effect = lower value 0.319 | locus YGL173C, strain kem1, stronger effect = lower value 0.442 | locus YGL227W, strain vid30, stronger effect = lower value 0.0819 | locus YGL240W, strain doc1, stronger effect = lower value 0.257 | locus YGL248W, strain PDE1, stronger effect = lower value 0.0587 | locus YGL253W, strain hxk2, stronger effect = lower value 0.0659 | locus YGR135W, strain pre9, stronger effect = lower value 0.0764 | locus YGR229C, strain SMI1, stronger effect = lower value 0.0768 | locus YGR252W, strain gcn5, stronger effect = lower value 0.211 | locus YHR013C, strain ard1, stronger effect = lower value 0.136 | locus YHR027C, strain rpn1, stronger effect = lower value 0.324 | locus YHR030C, strain SLT2, stronger effect = lower value 0.142 | locus YHR079C, strain IRE1 (second series), stronger effect = lower value 0.0949 | locus YHR079C, strain IRE1, stronger effect = lower value 0.54 | locus YHR094C, strain hxt1, stronger effect = lower value 0.0761 | locus YHR129C, strain ARP1, stronger effect = lower value 0.0658 | locus YHR142W, strain chs7, stronger effect = lower value 0.0852 | locus YHR200W, strain rpn10, stronger effect = lower value 0.103 | locus YIL066C, strain RNR3, stronger effect = lower value 0.0618 | locus YIL073C, strain SPO22, stronger effect = lower value 0.125 | locus YIL125W, strain kgd1, stronger effect = lower value 0.102 | locus YIR030C, strain dcg1, stronger effect = lower value 0.0851 | locus YJL092W, strain hpr5, stronger effect = lower value 0.0924 | locus YJL095W, strain BCK1 (second series), stronger effect = lower value 0.0627 | locus YJL095W, strain BCK1, stronger effect = lower value 0.0635 and 0.17 | locus YJL115W, strain asf1, stronger effect = lower value 0.113 | locus YJL129C, strain trk1, stronger effect = lower value 0.102 | locus YJL134W, strain LCB3, stronger effect = lower value 0.0651 | locus YJL154C, strain vps35, stronger effect = lower value 0.156 | locus YJL164C, strain tpk1, stronger effect = lower value 0.0795 | locus YJL166W, strain qcr8, stronger effect = lower value 0.0744 | locus YJL168C, strain set2, stronger effect = lower value 0.0986 | locus YJL187C, strain SWE1 (second series), stronger effect = lower value 0.0801 | locus YJR043C, strain POL32, stronger effect = lower value 0.0984
